An excerpt weighted towards active compounds, which were near 19% of everything screened.
HepG2 viability: kills HepG2 cells in TGF-b inhibitor counter-screen. Potency, µM (highest dose often 46.1 µM), without a hit: top-dose activity change, negative = cytotoxicity, most hits filed as cytotoxic. AID 588856. 0.76% of 410,000 active. HepG2 CAGA-GFP viability, ATP luminescence, 18 h; also: potency is read from the fitted curve at half-maximal effect
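CellTiter-Glo luminescence gave cytotoxicity after 18 hours at 37 degrees C. The cells were HepG2 CAGA-GFP in 1% FBS DMEM, stimulated with 500 pg/mL TGF-beta after compound addition. %Activity was normalised to no-cell wells (complete cell-killing) and DMSO (no toxicity), and curves were fitted and classified.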
IL1B secr inh: inhibitors of inflammasome signaling (IL-1 beta secretion); activity change, % at 57.5 µM; 4.7% of 360,000 active; THP-1 LPS/ATP IL-1B secretion, AlphaLISA, 16 h; active compounds read low; in the data active = activity change below about -50%; inconclusive = mostly about -30% to -49%; also: % is scaled to controls: 0 for no effect and ±100 for the full control effect
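Secreted IL-1B measured by AlphaLISA bead assay after 16 h compound exposure of THP-1 cells; compounds (final up to 57.5 uM) added 1 h before LPS (250 ng/mL) and ATP (1.25 mM) stimulation; lower signal means less secretion.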
TGFb inhibitor: TGF-b pathway inhibition; 1.2% of 410,000 active; HepG2 CAGA-GFP TGF-b/SMAD3 reporter, GFP fluorescence, 18 h; TGF-beta stimulated, 500 pg/mL final; Potency, µM (series often up to 46.1 µM), inactives show at the top dose activity, negative = inhibition, usual class: inhibitors; also: potency is read from the fitted curve at half-maximal effect; % is scaled to controls: 0 for no effect and ±100 for the full control effect; nearly all actives have a fitted effect of over 65% in size
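Inhibition was scored as loss of TGF-beta-induced (500 pg/mL final, 18 hours, 37 degrees C) GFP in HEPG2 cells carrying a CAGA-GFP reporter, in DMEM with 1% FBS. Well GFP was summed per cell; Activity was normalised to unstimulated and stimulated DMSO wells, then concentration-response fitting.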
DT40 TDP1 CPT: DT40-hTDP1 cell growth loss with CPT | Potency, µM (top dose mostly 46.2 µM), inactives show at the top dose activity change, negative = growth inhibition, usual class: inhibitors | 12% of 420,000 active | chicken DT40 Tdp1-/-;hTDP1 cells + 20 nM CPT, ATP luminescence, 48 h; also: potency is read from the fitted curve at half-maximal effect; % is scaled to controls: 0 for no effect and ±100 for the full control effect; nearly all actives have a fitted effect of over 55% in size
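Chicken DT40 Tdp1-/- cells complemented with human TDP1, 400 cells/well, exposed to compounds plus 20 nM camptothecin for at least 48 h at 37 C; viability read as ATP content by CellTiter-Glo luminescence.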
DT40 TDP1 no CPT: qHTS for Inhibitors of human tyrosyl-DNA phosphodiesterase 1 (TDP1): qHTS in cells in absence of CPT; 15% of 420,000 active; Potency, µM (highest dose often 46.2 µM), without a hit: at the top dose activity change, negative = growth inhibition, most hits filed as inhibitors; DT40 Tdp1-/- hTDP1 cells, no CPT, ATP luminescence, 48 h; also: potency is read from the fitted curve at half-maximal effect; % is scaled to controls: 0 for no effect and ±100 for the full control effect; nearly all actives have a fitted effect of over 55% in size
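DT40 Tdp1-/-;hTDP1 cells, no CPT (DMSO vehicle only), 400 cells/well; compounds pin-transferred; ≥48 hr, 37 °C; CellTiter-Glo 30 min RT dark, luminescence read.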
ASM inhibitor: human S-ASM enzyme inhibition | P17405 | placental ASM, HMU-PC fluorogenic substrate, 60 min | Potency, µM (series often up to 57.5 µM), without a hit: top-dose activity change, negative = inhibition, actives largely listed as inhibitors | 0.006% of 340,000 active; also: potency is read from the fitted curve at half-maximal effect
Target sequence (P17405 47-631 limits assumed): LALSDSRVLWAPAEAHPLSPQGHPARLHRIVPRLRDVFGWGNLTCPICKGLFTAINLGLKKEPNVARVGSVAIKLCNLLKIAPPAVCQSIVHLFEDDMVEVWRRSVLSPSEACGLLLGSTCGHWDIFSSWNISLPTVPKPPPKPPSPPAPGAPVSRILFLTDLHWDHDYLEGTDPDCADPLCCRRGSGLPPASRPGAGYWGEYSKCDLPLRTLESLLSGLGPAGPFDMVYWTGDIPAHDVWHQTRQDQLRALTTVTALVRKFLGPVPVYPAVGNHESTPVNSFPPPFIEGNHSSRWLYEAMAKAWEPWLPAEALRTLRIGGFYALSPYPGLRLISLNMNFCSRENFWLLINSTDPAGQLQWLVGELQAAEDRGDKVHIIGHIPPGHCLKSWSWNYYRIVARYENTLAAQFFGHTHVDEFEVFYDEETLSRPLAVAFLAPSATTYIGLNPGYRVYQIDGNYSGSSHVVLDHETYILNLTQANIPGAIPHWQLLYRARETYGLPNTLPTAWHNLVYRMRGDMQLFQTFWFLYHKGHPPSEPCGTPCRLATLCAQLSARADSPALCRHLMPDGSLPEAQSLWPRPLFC
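Fluorogenic HMU-PC substrate (9 uM final) is turned over by placental ASM in 60 min at 37 C after a 10 min compound preincubation. Reaction ended by alkaline stop (pH 10), with fluorescence read at 386/447 nm.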
Numbers without * were called inactive; ? = inconclusive; . = no result given. Unless noted, calls follow the shape of the dose curve; as a rule, active = well fitted curve in the direction sought with a large enough effect; inconclusive = small, poorly fitted or top-dose-only effect, or another doubt; inactive = no such curve, though single readings can be large; an effect the other way counts as inactive or inconclusive.

SMILES	HepG2 viability	IL1B secr inh	TGFb inhibitor	DT40 TDP1 CPT	DT40 TDP1 no CPT	ASM inhibitor
Cc1ccc(Cn2c(C)c(CNCc3ccccc3F)c(C(=O)O)c2C)cc1	-27%	.	?	?	?	.
CCOc1ccc(NC(=O)Cn2c(=O)n(Cc3ccc4c(c3)OCO4)c(=O)c3ccc(C(=O)NC4CCCCC4)cc32)cc1	-13%	.	-2%	2.6µM*	4.6µM*	.
CN(CC(=O)Nc1cccc(F)c1)C(=O)c1ccccc1CCc1ccccc1	-39%	0	-16%	15µM*	21µM*	-11%
COc1ccc(-n2c(SCC(=O)Nc3cc(C)on3)nc3c([nH]c4ccccc43)c2=O)cc1OC	-24%	0	15%	-1%	?	-19%
COc1ccc(-c2noc(CN(C(=O)c3ccoc3C)C(C)C)n2)cc1	-8%	-11	7%	-26%	?	-3%
C[C@]1(C(=O)NCc2cc(F)cc(C(F)(F)F)c2)C=C[C@@H](Cc2ccccc2)N1C(=O)c1ccccc1	-14%	8	?	16µM*	?	-3%
Cc1nn(Cc2noc(C(=O)NC(C)c3ccccc3)n2)c(C)c1Br (stereo unspecified)	-32%	.	-25%	?	-25%	.
Cc1ccc(Cl)cc1Nc1sc(C(=O)c2ccc(F)cc2)c(N)c1S(C)(=O)=O	-34%	.	?	16µM*	?	.
C=CCn1c(NC(=O)c2ccc(C)cc2)nc2ccccc21	9%	21	15%	?	?	3%
CCCCN(CCCC)CC(O)Cn1cc(/C=C/C(=O)c2ccccc2)c2ccccc21 (stereo unspecified)	-102%	.	?	10µM*	10µM*	.
CCc1ccc(-n2nc(C)c3c(C(=O)Nc4ccc(Cl)cc4)cc(C)nc32)cc1	-2%	.	6%	?	13µM*	.
CC(C)C[C@H](NC(=O)c1[nH]cnc1C(=O)N[C@@H](Cc1ccccc1)C(=O)OCc1ccccc1)C(=O)OC(C)(C)C	-4%	3	?	21µM*	21µM*	-5%
O=C(N/N=C/c1c[nH]c2ccccc12)c1cc(Cl)ccc1O	-32%	4	-4%	?	-8%	2%
CCN(CC)C(=O)CSc1nc(O)c(Cc2ccccc2)c(=O)n1-c1ccc(C)cc1	-17%	22	-3%	?	13µM*	2%
O=C(/C=C/c1cccc([N+](=O)[O-])c1)N1CCOCC1	7%	-12	-6%	-4%	-11%	5%
COc1ccc(Cl)cc1S(=O)(=O)N1CCN(C(=O)c2n[nH]c(=O)c3ccccc23)CC1	-28%	29	?	18µM*	16µM*	3%
COc1ccc(CCNC(=O)c2cc(-c3ccc(C)cc3)nc3n[nH]c(-c4ccc(F)cc4)c23)cc1OC	-18%	.	5%	-16%	-23%	.
COCCCN1C(=O)C(CC(=O)NCCc2ccccn2)CC(C(=O)N2CCOCC2)=C1C (stereo unspecified)	-5%	24	-3%	3%	-1%	.
CC(=O)c1sc(N/N=C\c2ccc(Br)cc2)nc1C	-5%	-3	30%	?	?	121%
NC(=S)n1[nH]c(-c2ccc([N+](=O)[O-])cc2)c(N=Nc2ccc(O)cc2)c1=O	-38%	5	-15%	?	?	-3%
Cc1c(C(=O)Nc2ccccc2Br)oc2ccc(S(=O)(=O)N3CCCCC3)cc12	-19%	.	-22%	?	?	.
O=S(CC(O)(c1ccccc1)c1ccccc1)CC(O)(c1ccccc1)c1ccccc1	-17%	-10	?	18µM*	18µM*	.
O=C(Nc1ccc(Oc2ccccc2)nc1)C1CCCCN1Cc1ccco1 (stereo unspecified)	-4%	40	-31%	4.1µM*	4.1µM*	-2%
CS(=O)(=O)c1ccc2nc(NC(=O)Cc3ccccc3)sc2c1	-19%	-3	-24%	-22%	-28%	-10%
Cc1ncc(CN2CCC(C(=O)Nc3ccc(Oc4cccnc4)cc3)CC2)cn1	-1%	-5	14%	?	-24%	0%
SMILES	HepG2 viability	IL1B secr inh	TGFb inhibitor	DT40 TDP1 CPT	DT40 TDP1 no CPT	ASM inhibitor
O=C(Nc1cccc(Cl)c1)c1ccc2c(=O)n3c(nc2c1)CCCCC3	-22%	-74*	-28%	23µM*	?	-27%
Cc1ccccc1OCC(=O)N/N=C/c1ccncc1	2%	21	8%	2%	11%	2%
O=C(CCc1ccc(S(=O)(=O)N2CCOCC2)cc1)Nc1nc(COc2ccccc2)cs1	-19%	?	-21%	15µM*	?	-10%
O=S(=O)(Nc1ccccc1)c1ccc(Oc2ncc(C(F)(F)F)cc2Cl)cc1	-105%	34	?	15µM*	?	-8%
COc1ccc(C)cc1NC(=O)C1CCN(S(=O)(=O)c2cccc3cccnc23)CC1	18%	3	-20%	-27%	?	8%
COc1cc(C2c3c(oc4ccc(C)cc4c3=O)C(=O)N2Cc2ccc(F)cc2)ccc1O (stereo unspecified)	-16%	.	?	5%	-11%	.
COc1ccc(OC)c(C(=O)CSc2nnc(-c3cccnc3)n2C)c1	8%	0	0%	-4%	-19%	6%
CCN(Cc1ccccc1)C(=O)CSc1ncn[nH]1	8%	-9	-16%	-3%	-28%	-5%
COc1ccc(CCNC(=O)CCCc2nnc3n(C)c(=O)c4sccc4n23)cc1OC	7%	-7	0%	-6%	-6%	-13%
CC(C)c1ccc2nc(N)sc2c1	5%	2	-5%	20%	26µM*	3%
Cc1cccc(-c2nc3scc(CCNS(=O)(=O)c4c(C)noc4C)n3n2)c1	-19%	.	-25%	?	?	.
COc1ccc2c(c1)OC[C@H]1[C@H]2N2C(=O)c3cc(F)ccc3NC(=O)[C@@]2(C)[C@H]1c1ccccc1	7%	-62*	-16%	?	18µM*	-20%
COc1cc(OC)cc(-c2nnc(SCC(=O)N3CCCc4ccccc43)o2)c1	-2%	-3	-27%	?	21µM*	-6%
Cc1ccc(N2C=Nc3ccc(C)c4nc(C)cc2c34)cc1	-28%	-52*	1%	?	?	70%
Cc1ccc(CN2CCC(CNC(=O)C3CCCN(c4ncnc5c4nc4n5CCCCC4)C3)CC2)cc1 (stereo unspecified)	-20%	-66*	?	?	?	-2%
CS(=O)(=O)Nc1cccc(-c2nc(Nc3ccccc3)c3ccccc3n2)c1	.	.	.	9.2µM*	4.6µM*	.
Cc1cc([N+](=O)[O-])nn1CCCC(=O)Nc1cc(Oc2ccccc2)cc([N+](=O)[O-])c1	10%	0	-14%	16µM*	21µM*	-29%
